Assay outcomes deposited in PubChem by several laboratories.
AI-2 QS mod – modulators of Vibrio harveyi AI-2 quorum sensing system; Vibrio harveyi JMH597 AI-2 luminescence/OD600 ratio, 9 h; hits give low values; strain lacks LuxN and CqsS sensors; 0 = neutral-control median; activity change, % at 7.5 µM; actives 0.4% (n = 300,000); in the data active means activity change below about -75%, passing the limit was not always enough;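 further: luminescence divided by OD600 gain over 9 h not by final OD600 alone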
Platelet DG rel – modulates dense granule release in human platelets | human platelet-rich plasma, SFLLRN dense granule ATP release, luminescence | inhibition, %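 (compounds screened at 7.5 µM in platelet-rich plasma)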 | actives 0.22% (n = 300,000) | AID 1663;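 active means mean replicate score, as percent of positive control, at or above 50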
HIF activator – HIF pathway transcriptional activation; actives 0.32% (n = 300,000); U2OS HRE-luciferase reporter, luminescence; normalized: DMSO 0%, desferrioxamine 100%; AID 1910; activation, % at 7.5 µM (by protocol);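 active means mean activation of at least 10% of the iron chelator positive control signal, with at least half of replicates also reaching 10%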
CHT allo act – allosterically activates the human high affinity choline transporter; Q9GZV3; CHT-expressing cells, membrane potential dye, choline EC20; hits give high values; LV-AA mutant CHT in HEK293 cells; B-score at 10 µM; actives 0.49% (n = 310,000); AID 488977;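 active means initial fluorescence not abnormally high and integrated response B-score, plate-corrected, over 3 SD above library mean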
VLA-4 inh – inhibition in a human VLA-4 binding assay; P13612; VLA-4 expressing cells, ligand binding flow cytometry; inhibition, % (about 7 µM as worked out from the volumes in the protocol); actives 0.2% (n = 330,000); in the data active means inhibition above about 50%
Target sequence (P13612 whole entry, looked up): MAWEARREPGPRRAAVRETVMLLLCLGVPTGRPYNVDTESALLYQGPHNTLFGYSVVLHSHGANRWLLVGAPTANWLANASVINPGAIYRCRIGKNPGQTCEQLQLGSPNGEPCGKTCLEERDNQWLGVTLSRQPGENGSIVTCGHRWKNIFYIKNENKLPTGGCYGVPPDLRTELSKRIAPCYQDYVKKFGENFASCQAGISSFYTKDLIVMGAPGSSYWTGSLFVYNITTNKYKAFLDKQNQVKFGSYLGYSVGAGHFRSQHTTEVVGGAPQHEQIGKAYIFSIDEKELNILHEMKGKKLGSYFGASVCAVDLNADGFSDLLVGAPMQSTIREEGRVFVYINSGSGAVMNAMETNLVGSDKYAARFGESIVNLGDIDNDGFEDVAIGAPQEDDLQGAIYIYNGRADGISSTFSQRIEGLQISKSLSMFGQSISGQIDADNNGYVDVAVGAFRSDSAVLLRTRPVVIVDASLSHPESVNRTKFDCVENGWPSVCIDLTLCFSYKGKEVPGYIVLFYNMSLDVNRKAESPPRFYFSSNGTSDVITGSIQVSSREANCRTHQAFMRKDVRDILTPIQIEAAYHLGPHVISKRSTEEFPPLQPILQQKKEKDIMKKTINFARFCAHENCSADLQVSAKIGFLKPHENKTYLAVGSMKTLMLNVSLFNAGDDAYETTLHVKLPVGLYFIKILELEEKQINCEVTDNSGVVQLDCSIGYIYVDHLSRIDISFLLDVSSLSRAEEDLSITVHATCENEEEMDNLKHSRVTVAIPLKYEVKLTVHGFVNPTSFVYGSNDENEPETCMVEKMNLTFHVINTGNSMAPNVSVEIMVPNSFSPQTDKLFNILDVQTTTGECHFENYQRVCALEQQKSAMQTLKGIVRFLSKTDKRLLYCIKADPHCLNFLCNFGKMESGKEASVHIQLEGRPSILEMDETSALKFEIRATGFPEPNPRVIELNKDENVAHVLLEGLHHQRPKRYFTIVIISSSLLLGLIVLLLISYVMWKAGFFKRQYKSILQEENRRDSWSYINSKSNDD
CHT block – human CHT choline transport inhibition | Q9GZV3 | CHT-expressing cells, membrane potential dye, choline response; hits give low values | B-score at 10 µM | actives 0.86% (n = 310,000) | AID 488975;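 active means B-score over 3 SD under the library average, and starting fluorescence ratio not unusually high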;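 further: choline stimulus applied at its EC90 after an EC20 pre-addition; B-score computed on integrated fluorescence ratio after choline addition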
CHT block conf – human CHT inhibition, confirmatory screen. shares compounds with CHT block. CHT-expressing cells, choline membrane potential dye; LV-to-AA substituted CHT, HEK293 cells. CHT activity remaining % of control (hits give low values), % at 10 µM. actives 70% (n = 2,400);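 active means choline transporter activity left, mean of duplicates at 10 µM, below buffer-only control mean minus 3 SD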;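 further: depolarization triggered by choline at its EC90 following an EC20 pre-addition; 0% = hemicholinium-3 full block and 100% = buffer-only control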
HEK293 MPD ctr – counter-screen for CHT inhibitors: effect in parental HEK293 cells; membrane potential ratio readout (active if shifted either direction beyond buffer ±3SD; no single direction) at 10 µM; AID 493222; actives 4% (n = 2,400); membrane potential dye, choline response; active = decrease or increase beyond buffer ±3SD; shares compounds with CHT block;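 further: parental cells lack the transporter so any hit is non-specific; ratio is peak minus trough fluorescence over baseline after EC90 choline challenge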
* hit, by the source's call; i = inactive; . = not tested or not shown. Rows were chosen to be rich in hits. Some 2.2% of all compounds tested hit in one or more screens of this group.

SMILES	AI-2 QS mod	Platelet DG rel	HIF activator	CHT allo act	VLA-4 inh	CHT block	CHT block conf	HEK293 MPD ctr
CCc1ccc(C(=O)NNC(=O)[C@H](C)NC(=O)c2ccco2)cc1	.	.	.	.	28	.	.	.
CCC1(C)Cc2c(sc3nnn(CC(=O)Nc4ccccc4)c(=O)c23)CO1 (stereo not drawn)	23	-13	0	i	5	i	58%*	i
Cc1ccc(S(=O)(=O)N(C)CC(=O)Oc2ccc(-c3nnco3)cc2)cc1	13	18	0	i	3	i	.	.
COc1cccc(-c2cc(C(=O)NN3CCOCC3)c3ccccc3n2)c1	11	-7	-1	i	18	-10*	i	i
COc1cccc(Oc2nnnn2-c2ccccc2)c1	10	-14	2	i	13	i	.	.
CCOC(=O)C1(CCOc2ccccc2)CCN(Cc2ccc(OCC)c(CO)c2)CC1	27	3	1	i	4	i	.	.
COc1cc(NC(=O)CN2C(=O)CN(C)C2=O)c(C)cc1[N+](=O)[O-]	46	-5	-1	i	2	i	.	.
CC(=O)N1c2ccc(S(=O)(=O)NCCC(=O)NC3CCCC(C)C3C)cc2CC1C (stereo not drawn)	19	-3	1	i	-2	-6.8*	38%*	i
O=C(COC(=O)c1n[nH]c2ccccc12)Nc1ccccc1	-66	14	4	i	-2	i	.	.
Cc1ccc(CNC(=O)COC(=O)c2ccc(S(=O)(=O)NCc3ccco3)cc2)cc1	.	.	.	.	0	.	.	.
O=C(CN1CCN(Cc2ccc(Cl)cc2)CC1)N1CCc2ccccc21	19	-16	0	i	5	-6.2*	48%*	i
CCCCN(C)C(=O)Cn1ncc2c3ccccc3n(CCC)c2c1=O	-9	0	0	i	-2	i	.	.
O=C(Nc1ccc(S(=O)(=O)Nc2ccccc2)cc1)c1ccc(CN2CCOCC2)cc1	14	6	0	i	24	i	.	.
Cc1ccccc1C(=O)N1CCCN(C(=O)c2ccccc2C)CC1	20	2	-1	i	-2	-6.8*	i	i
COc1ccccc1CC(=O)N1CCN(c2cccc(C(F)(F)F)c2)CC1	13	-7	0	i	-4	-6.3*	i	i
O=[N+]([O-])c1ccc(Nc2nc(NC3CCCCC3)nc(N3CCCC3)n2)cc1	26	2	0	i	3	i	.	.
Cc1ccc(-c2csc3ncnc(-n4nnc5ccccc54)c23)cc1	17	3	0	i	8	-7.5*	63%*	i
CC(C)CN1CCNC(=O)C1CC(=O)NCCc1ccc(C(F)(F)F)cc1 (stereo not drawn)	14	2	0	i	-4	-4.9*	i	i
CCCc1cc(=O)oc2c3c(cc(OCC(=O)NCCCn4ccnc4)c12)OC(C)(C)CC3	26	-3	0	i	29	i	.	.
Cc1n[nH]c(C)c1CCCCOc1ccccc1[N+](=O)[O-]	5	-8	0	i	4	-5.5*	52%*	i
COc1ccc(N(C(=O)Cn2nnc3ccccc32)C(C(=O)NCc2ccco2)c2ccncc2)cc1 (stereo not drawn)	7	0	0	i	-1	-10*	i	i
CCCc1cc(=O)n2[nH]c(C)c(-c3ccccc3)c2n1	3	12	0	i	-2	-5.8*	i	i
Cc1ccc(C(C)NC(=S)NC2CCCCC2)cc1C (stereo not drawn)	15	-8	-1	i	5	-12*	22%*	i
CCOC(=O)C1=C(C)NC(=O)/C1=C\N(C)C	12	2	0	i	0	i	.	.
COc1ccc2c(c1)-c1c(ssc1=S)C(C)(C)N2	15	-5	2	i	32	-5.2*	57%*	i
CC1Oc2ccccc2N(CC(=O)NC2CCCCC2)C1=O (stereo not drawn)	20	-9	1	i	8	i	.	.
